PubChem BioAssay (Tox21)
Results filed as inconclusive are left out. Activity calls are given as the source filed them. Unless noted, calls follow the shape of the full dose curve.

Assays:
[1] = Nuclear factor erythroid 2-related factor 2/antioxidant responsive element (Nrf2/ARE) small molecule agonists: qHTS cell viability counter screen in human keratinocytes (AID 1919968; active = well fitted curve in the direction sought with a large enough effect in the repeat runs; an effect the other way counts as inactive or inconclusive; also: nearly all actives have a fitted effect of over 55% in size)
Method in brief: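 Cells of the KeratinoSens line were plated at 1,500 per well and left for 5 h before compound transfer from DMSO stocks. After a 23 h incubation (37 C, 5% CO2), CellTiter-Fluor was added. Signal was taken as fluorescence intensity 1 h later.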

[2] = Nuclear factor erythroid 2-related factor 2/antioxidant responsive element (Nrf2/ARE) small molecule agonists: luciferase reporter gene qHTS assay in human keratinocytes (AID 1919969); also: nearly all actives have a fitted effect of over 35% in size
[3] = molecular target: KiSS-1 receptor (Homo sapiens) (UniProt Q969F8); assay: Human kisspeptin (KISS1R) small molecule agonists, calcium flux assay in KISS1R-HEK293 cells (AID 1920064; active = well fitted curve in the direction sought with a large enough effect in the repeat runs; an effect the other way counts as inactive or inconclusive)
Method in brief: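 Cell line: HEK293, stable human KISS1R. Dye loading 1 h at 37 C after 18 h culture. Read: kinetic fluorescence, 480/540 nm, 3 min at 1 s intervals.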

[4] = G protein-coupled receptor (GPCR) small molecule agonists, calcium flux assay: HEK293 wild type cell line counter screen (AID 1920065)
Method in brief: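 Tox21 10K compounds, 15 concentrations each in triplicate, pin-transferred in DMSO onto dye-loaded cells; kinetic read at 480/540 nm for 3 min, 1 s intervals.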

[5] = p53 small molecule agonists, cell-based qHTS assay with human liver microsomes (AID 1963577)
Method in brief: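 Cells carrying a p53-responsive bla reporter were rested 5 h (37 C, 5% CO2) before compound transfer. Human liver microsomes plus NADPH, 0.5 mg/mL final apiece, supplied metabolism during the 16 h 37 C exposure.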

[6] = p53 small molecule agonists, cell-based qHTS assay with rat liver microsomes (AID 1963578)
Method in brief: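 Fluorescence from a beta-lactamase reporter under a p53 response element was measured after cells had been incubated 16 h at 37 C with test compound and rat liver microsomes plus NADPH (0.5 mg/mL final each).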

[7] = p53 small molecule agonists, cell-based qHTS assay with human liver microsomes: qHTS cell viability counter screen (AID 1963579); also: nearly all actives have a fitted effect of over 45% in size
Method in brief: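 Seed p53RE-bla cells at 4,000 per well; incubate 5 h at 37 C; add compound, human liver microsomes and NADPH; incubate 16 h at 37 C; add CellTiter-Glo; after 30 min at room temperature, read luminescence.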

[8] = p53 small molecule agonists, cell-based qHTS assay: qHTS cell viability counter screen (AID 1963581); also: nearly all actives have a fitted effect of over 45% in size
Method in brief: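 ATP content measured by luminescence in HCT-116 p53RE-bla cells treated 16 h at 37 C, same wells as the reporter screen.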

[9] = p53 small molecule agonists, cell-based qHTS assay (AID 1963582; active = well fitted activation curve with a large enough effect in the signal ratio in the repeat runs, not every such curve was filed as active; the % refers to the signal ratio)
Method in brief: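 16 h compound exposure (37 C) of p53 response element–bla cells, preceded by 5 h recovery at 37 C/5% CO2; read-out via LiveBLAzer B/G FRET substrate, 2 h RT, fluorescence intensity.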

[10] = molecular target: 5-hydroxytryptamine receptor 2A (Homo sapiens) (UniProt P28223); assay: 5-hydroxytryptamine receptor 2A (HTR2A) small molecule antagonists, cell-based qHTS assay (AID 1963586); also: nearly all actives have a fitted effect of over 45% in size
Method in brief: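 CHO cells stably expressing human HTR2A were plated for 18 h at 37 C, then loaded with calcium dye for 1 h. Compounds were preincubated 5 min at room temperature before DOI (4 nM solution) was added. Kinetic fluorescence was read for 3 min.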

[11] = molecular target: 5-hydroxytryptamine receptor 2A (Homo sapiens) (UniProt P28223); assay: 5-hydroxytryptamine receptor 2A (HTR2A) small molecule agonists, cell-based qHTS assay (AID 1963587); also: nearly all actives have a fitted effect of over 30% in size
Method in brief: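 Kinetic calcium-flux fluorescence (2 min, 1 sec intervals) after compound addition in agonist mode. HTR2A-CHO cells were cultured 18 h, then dye-loaded 1 h at 37 C.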

[12] = molecular target: Muscarinic acetylcholine receptor M1 (Homo sapiens) (UniProt P11229); assay: Cholinergic receptor muscarinic 1 (CHRM1) small molecule antagonists, cell-based qHTS assay (AID 1963588); also: nearly all actives have a fitted effect of over 40% in size
Method in brief: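 Compounds were tested at 15 concentrations in three independent runs. Dye-loaded CHRM1-CHO cells were exposed 5 min at room temperature before stimulation by acetylcholine added at 50nM. Intracellular calcium was read kinetically on FDSS for 3 min.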

[13] = molecular target: Muscarinic acetylcholine receptor M1 (Homo sapiens) (UniProt P11229); assay: Cholinergic receptor muscarinic 1 (CHRM1) small molecule agonists, cell-based qHTS assay (AID 1963589); also: nearly all actives have a fitted effect of over 35% in size
Method in brief: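 Homogeneous fluorescence calcium flux, agonist mode. Human M1-expressing CHO cells; compound dosed at 15 concentrations, three independent runs; signal sampled every 1 sec.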

[14] = cAMP Responsive Elements (CRE) small molecule agonists, cell-based qHTS assay (AID 1963590)
Method in brief: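 HEK 293T cells stably bearing CRE-bla were plated at 2,000 cells per well and rested 18 h. Compounds, positive controls or DMSO were added for 3 h at 37 C. LiveBLAzer B/G substrate was then loaded for 2 h at room temperature.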

[15] = cAMP Responsive Elements (CRE) small molecule antagonists, cell-based qHTS assay (AID 1963591; active = well fitted inhibition curve with a large enough effect in the signal ratio in the repeat runs, not every such curve was filed as active; the % refers to the signal ratio)
Method in brief: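 First, CRE-bla HEK293T cells settled 18 h at 37 C. Next, compound and 0.25 uM final NKH477 were applied for 3 h. Last, LiveBLAzer B/G substrate was loaded for 2 h at room temperature.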

[16] = molecular target: Beta-2 adrenergic receptor (Homo sapiens) (UniProt P07550); assay: Adrenergic beta2 receptor (ADRB2) small molecule antagonists, cell-based qHTS assay (AID 1963592); also: series mostly up to about 92 µM; nearly all actives have a fitted effect of over 50% in size
Method in brief: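 Assay format: CHO-ADRB2 cells, 18-20hr seeding at 37C/5% CO2, then compound plus 1nM isoproterenol agonist mix for 0.5hr RT. Homogeneous time-resolved fluorescence cAMP detection after 1hr, expressed as 665/615 nm ratio.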

[17] = molecular target: Beta-2 adrenergic receptor (Homo sapiens) (UniProt P07550); assay: Adrenergic beta2 receptor (ADRB2) small molecule agonists, cell-based qHTS assay (AID 1963593);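 also: CHO cells stably overexpressing human ADRB2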
Method in brief: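 CHO cells stably over-expressing ADRB2 were plated overnight at 37C, then dosed with compounds plus a stimulation mix containing 100uM IBMX and 25uM Ro-20-1724 for 0.5hr at room temperature. cAMP was measured by HTRF competition, 1hr.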

[18] = molecular target: D(2) dopamine receptor (Homo sapiens) (UniProt P14416); assay: Dopamine D2 receptor (DRD2) small molecule agonists, cell-based qHTS assay (AID 1963594); also: nearly all actives have a fitted effect of over 35% in size
Method in brief: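 cAMP accumulation in DRD2-HEK293 cells measured by HTRF after 1 h detection; compounds added 10 min before NKH477 (200nM […]) forskolin-analogue stimulation, 30 min at room temperature, with Ro20-1724 present at 0.1 mM final.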

[19] = molecular target: D(2) dopamine receptor (Homo sapiens) (UniProt P14416); assay: Dopamine D2 receptor (DRD2) small molecule antagonists, cell-based qHTS assay (AID 1963595; active = well fitted inhibition curve with a large enough effect in the signal ratio in the repeat runs, with a control signal flat; the % refers to the signal ratio)
Method in brief: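 Antagonist mode in DRD2-HEK293 cells: after compound addition with 0.1 mM Ro20-1724, cells received quinpirole (12 nM) and NKH477 (200 nM) for 30 min at room temperature; HTRF cAMP read after 1 h detection.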

[20] = p53 small molecule agonists, cell-based qHTS assay with rat liver microsomes: qHTS cell viability counter screen (AID 1963580); also: nearly all actives have a fitted effect of over 45% in size
Method in brief: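 Cytotoxicity counter screen: intracellular ATP read by CellTiter-Glo luminescence in the p53 reporter wells. HCT-116 p53RE-bla cells were treated for 16 h at 37 C alongside rat liver microsomes and NADPH, each 0.5 mg/mL final.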

Measured: Potency

Chain of KiSS-1 receptor (Homo sapiens) (Q969F8 whole entry, looked up): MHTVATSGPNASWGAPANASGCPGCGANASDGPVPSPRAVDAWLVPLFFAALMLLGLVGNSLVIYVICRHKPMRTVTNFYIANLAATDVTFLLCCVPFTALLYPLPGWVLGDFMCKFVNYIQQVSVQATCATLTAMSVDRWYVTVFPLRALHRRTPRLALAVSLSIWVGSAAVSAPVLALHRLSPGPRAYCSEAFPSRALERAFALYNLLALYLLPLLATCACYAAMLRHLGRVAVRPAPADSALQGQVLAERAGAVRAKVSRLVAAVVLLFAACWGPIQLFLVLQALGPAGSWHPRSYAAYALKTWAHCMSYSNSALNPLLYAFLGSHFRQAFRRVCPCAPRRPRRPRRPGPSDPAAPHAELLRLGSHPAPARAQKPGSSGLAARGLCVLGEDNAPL
Chain of D(2) dopamine receptor (Homo sapiens) (P14416 whole entry, looked up): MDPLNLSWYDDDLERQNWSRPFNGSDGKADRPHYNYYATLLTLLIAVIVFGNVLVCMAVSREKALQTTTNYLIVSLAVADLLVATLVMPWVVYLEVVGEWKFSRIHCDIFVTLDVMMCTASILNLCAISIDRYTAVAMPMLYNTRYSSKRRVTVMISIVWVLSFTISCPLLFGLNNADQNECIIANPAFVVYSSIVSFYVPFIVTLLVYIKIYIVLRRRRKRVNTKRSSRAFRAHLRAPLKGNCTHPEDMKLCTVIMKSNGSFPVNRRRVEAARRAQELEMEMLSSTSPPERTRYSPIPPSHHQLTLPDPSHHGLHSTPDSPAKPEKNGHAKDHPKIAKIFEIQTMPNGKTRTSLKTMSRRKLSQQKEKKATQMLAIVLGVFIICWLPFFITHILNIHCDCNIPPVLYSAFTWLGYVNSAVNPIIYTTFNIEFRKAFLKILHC
Chain of Beta-2 adrenergic receptor (Homo sapiens) (P07550 whole entry, looked up): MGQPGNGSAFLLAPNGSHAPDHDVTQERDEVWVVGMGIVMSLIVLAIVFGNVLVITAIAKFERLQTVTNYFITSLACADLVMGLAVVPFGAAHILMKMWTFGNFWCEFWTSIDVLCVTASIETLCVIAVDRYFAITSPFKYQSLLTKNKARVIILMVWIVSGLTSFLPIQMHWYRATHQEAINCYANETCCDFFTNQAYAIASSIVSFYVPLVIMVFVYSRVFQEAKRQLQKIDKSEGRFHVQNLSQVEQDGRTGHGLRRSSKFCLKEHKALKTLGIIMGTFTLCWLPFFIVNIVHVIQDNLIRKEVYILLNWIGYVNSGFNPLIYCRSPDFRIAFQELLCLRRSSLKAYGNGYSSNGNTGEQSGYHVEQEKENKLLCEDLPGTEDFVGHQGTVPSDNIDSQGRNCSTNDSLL
Chain of 5-hydroxytryptamine receptor 2A (Homo sapiens) (P28223 whole entry, looked up): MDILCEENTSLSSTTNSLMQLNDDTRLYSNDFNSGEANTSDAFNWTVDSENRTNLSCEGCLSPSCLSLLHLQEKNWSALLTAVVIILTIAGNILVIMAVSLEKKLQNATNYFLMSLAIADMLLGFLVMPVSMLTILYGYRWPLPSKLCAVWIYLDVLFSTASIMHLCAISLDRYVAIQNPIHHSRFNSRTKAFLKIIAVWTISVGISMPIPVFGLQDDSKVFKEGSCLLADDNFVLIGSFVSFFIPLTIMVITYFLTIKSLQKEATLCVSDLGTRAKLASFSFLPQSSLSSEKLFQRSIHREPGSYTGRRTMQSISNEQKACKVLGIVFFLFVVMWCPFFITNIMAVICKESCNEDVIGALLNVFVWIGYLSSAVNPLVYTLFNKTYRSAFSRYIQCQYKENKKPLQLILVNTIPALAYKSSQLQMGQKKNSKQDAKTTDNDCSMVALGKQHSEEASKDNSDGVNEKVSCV
Chain of Muscarinic acetylcholine receptor M1 (Homo sapiens) (P11229 whole entry, looked up): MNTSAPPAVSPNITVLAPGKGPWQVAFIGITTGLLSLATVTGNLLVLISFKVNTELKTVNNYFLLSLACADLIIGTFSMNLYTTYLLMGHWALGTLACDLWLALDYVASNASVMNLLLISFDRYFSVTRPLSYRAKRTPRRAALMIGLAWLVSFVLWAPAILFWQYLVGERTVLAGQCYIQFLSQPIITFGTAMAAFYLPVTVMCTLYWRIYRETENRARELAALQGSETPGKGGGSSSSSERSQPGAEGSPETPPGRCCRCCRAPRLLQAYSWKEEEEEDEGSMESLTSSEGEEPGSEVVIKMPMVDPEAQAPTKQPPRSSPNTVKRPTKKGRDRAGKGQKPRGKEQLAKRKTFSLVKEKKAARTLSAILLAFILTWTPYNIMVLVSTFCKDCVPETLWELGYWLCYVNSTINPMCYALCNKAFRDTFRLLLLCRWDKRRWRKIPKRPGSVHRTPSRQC

CC(=O)C(C)=O
not listed: [19] | [20]
inactive: all other assays above

CC(=O)O[C@H]1C[C@@H]2CC[C@@H]3[C@H](CC[C@@]4(C)[C@H]3C[C@H]([N+]3(C)CCCCC3)[C@@H]4OC(C)=O)[C@@]2(C)C[C@@H]1N1CCCCC1
not listed: [10] | [11] | [12] | [13] | [16] | [17] | [20]
inactive: all other assays above

Nc1nc2c(ncn2CCC(CO)CO)c(=O)[nH]1
not listed: [9] | [10] | [11] | [12] | [13] | [15] | [18]
inactive: all other assays above

NC(=O)c1cn(Cc2c(F)cccc2F)nn1
not listed: [10] | [20]
inactive: all other assays above

C=COCCCCO
not listed: [6] | [12] | [14]
inactive: all other assays above

C[N+]1(CC2COC(c3ccccc3)(C3CCCCC3)O2)CCCCC1 (centres undefined)
not listed: [7] | [9] | [14] | [15]
inactive: all other assays above

CCCCCCCCCCCSCC(=O)O
not listed: [9] | [10] | [14] | [15] | [16] | [18]
inactive: all other assays above
